Tests used:
[1] = test system: Epidermal growth factor receptor (Homo sapiens), P00533 [T790M]; conditions: at 1 µM
[2] = test system: Epidermal growth factor receptor (Homo sapiens), P00533 [L858R,T790M]; conditions: at 0.1 µM
[3] = test system: Epidermal growth factor receptor (Homo sapiens), P00533 [L858R,T790M]; conditions: at 1 µM
[4] = target: Ephrin type-A receptor 2 (Homo sapiens) (UniProt P29317); conditions: at 0.1 µM
[5] = target: Ephrin type-A receptor 2 (Homo sapiens) (UniProt P29317); conditions: at 1 µM
[6] = target: T1, Ephrin type-A receptor 3 (Homo sapiens) (UniProt P29320); conditions: at 0.1 µM
T1 sequence (whole entry): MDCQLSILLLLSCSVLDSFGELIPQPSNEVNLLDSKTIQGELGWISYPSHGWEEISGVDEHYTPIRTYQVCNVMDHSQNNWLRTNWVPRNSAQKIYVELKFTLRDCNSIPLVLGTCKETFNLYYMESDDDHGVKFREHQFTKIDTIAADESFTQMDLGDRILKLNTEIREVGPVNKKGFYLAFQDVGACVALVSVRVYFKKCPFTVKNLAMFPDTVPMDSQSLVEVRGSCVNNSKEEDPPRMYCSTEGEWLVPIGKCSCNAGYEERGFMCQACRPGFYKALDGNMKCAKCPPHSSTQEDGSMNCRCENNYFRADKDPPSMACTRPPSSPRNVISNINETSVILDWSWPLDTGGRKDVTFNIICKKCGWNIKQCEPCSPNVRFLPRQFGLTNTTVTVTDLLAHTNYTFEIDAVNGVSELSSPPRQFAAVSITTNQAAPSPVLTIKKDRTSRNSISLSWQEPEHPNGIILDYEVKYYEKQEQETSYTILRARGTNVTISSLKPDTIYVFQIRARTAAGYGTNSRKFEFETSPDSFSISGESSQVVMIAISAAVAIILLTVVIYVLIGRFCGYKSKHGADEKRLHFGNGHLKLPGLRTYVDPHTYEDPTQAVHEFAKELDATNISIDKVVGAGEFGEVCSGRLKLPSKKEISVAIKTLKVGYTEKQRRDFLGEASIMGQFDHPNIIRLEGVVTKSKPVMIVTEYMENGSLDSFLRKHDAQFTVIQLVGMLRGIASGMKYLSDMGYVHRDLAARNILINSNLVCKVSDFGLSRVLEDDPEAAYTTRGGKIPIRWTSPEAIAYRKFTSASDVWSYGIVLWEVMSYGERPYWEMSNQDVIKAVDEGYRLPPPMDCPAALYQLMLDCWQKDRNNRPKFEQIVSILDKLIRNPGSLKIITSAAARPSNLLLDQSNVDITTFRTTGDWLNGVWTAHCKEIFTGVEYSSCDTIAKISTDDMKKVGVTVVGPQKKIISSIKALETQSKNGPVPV

[7] = target: T1, Ephrin type-A receptor 3 (Homo sapiens); conditions: at 1 µM
[8] = target: Ephrin type-A receptor 4 (Homo sapiens) (UniProt P54764); conditions: at 0.1 µM
[9] = target: Ephrin type-A receptor 4 (Homo sapiens) (UniProt P54764); conditions: at 1 µM
[10] = target: T2, Ephrin type-B receptor 2 (Homo sapiens) (UniProt P29323); conditions: at 0.1 µM
T2 sequence (whole entry): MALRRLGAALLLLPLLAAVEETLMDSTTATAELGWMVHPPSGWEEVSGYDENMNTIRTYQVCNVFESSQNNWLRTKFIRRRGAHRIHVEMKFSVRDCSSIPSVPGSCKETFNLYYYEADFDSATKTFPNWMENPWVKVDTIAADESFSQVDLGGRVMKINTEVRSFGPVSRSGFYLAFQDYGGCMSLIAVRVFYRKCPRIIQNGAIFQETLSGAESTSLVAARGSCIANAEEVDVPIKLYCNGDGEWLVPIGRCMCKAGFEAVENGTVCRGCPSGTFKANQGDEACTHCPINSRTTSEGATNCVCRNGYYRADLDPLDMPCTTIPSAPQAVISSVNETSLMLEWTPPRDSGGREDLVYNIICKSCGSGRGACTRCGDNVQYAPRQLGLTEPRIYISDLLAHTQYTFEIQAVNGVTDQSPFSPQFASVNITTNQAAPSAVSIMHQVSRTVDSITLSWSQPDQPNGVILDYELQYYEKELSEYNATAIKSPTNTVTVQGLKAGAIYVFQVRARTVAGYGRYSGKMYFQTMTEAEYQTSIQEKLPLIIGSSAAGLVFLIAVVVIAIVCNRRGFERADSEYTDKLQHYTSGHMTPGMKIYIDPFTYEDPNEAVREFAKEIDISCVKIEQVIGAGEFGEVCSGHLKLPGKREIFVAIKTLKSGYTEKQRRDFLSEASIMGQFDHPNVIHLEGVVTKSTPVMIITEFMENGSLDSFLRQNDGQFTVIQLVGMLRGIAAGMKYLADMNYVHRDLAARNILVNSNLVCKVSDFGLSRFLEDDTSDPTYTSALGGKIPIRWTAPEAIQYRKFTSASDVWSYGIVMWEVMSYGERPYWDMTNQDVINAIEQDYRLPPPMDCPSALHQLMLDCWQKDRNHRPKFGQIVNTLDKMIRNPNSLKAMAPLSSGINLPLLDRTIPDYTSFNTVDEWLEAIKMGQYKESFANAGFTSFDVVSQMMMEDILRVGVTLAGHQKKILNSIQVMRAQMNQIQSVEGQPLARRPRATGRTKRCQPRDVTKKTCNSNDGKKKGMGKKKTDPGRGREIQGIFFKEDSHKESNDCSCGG

[11] = target: T2, Ephrin type-B receptor 2 (Homo sapiens); conditions: at 1 µM
[12] = target: T3, Ephrin type-B receptor 3 (Homo sapiens) (UniProt P54753); conditions: at 0.1 µM
T3 sequence (whole entry): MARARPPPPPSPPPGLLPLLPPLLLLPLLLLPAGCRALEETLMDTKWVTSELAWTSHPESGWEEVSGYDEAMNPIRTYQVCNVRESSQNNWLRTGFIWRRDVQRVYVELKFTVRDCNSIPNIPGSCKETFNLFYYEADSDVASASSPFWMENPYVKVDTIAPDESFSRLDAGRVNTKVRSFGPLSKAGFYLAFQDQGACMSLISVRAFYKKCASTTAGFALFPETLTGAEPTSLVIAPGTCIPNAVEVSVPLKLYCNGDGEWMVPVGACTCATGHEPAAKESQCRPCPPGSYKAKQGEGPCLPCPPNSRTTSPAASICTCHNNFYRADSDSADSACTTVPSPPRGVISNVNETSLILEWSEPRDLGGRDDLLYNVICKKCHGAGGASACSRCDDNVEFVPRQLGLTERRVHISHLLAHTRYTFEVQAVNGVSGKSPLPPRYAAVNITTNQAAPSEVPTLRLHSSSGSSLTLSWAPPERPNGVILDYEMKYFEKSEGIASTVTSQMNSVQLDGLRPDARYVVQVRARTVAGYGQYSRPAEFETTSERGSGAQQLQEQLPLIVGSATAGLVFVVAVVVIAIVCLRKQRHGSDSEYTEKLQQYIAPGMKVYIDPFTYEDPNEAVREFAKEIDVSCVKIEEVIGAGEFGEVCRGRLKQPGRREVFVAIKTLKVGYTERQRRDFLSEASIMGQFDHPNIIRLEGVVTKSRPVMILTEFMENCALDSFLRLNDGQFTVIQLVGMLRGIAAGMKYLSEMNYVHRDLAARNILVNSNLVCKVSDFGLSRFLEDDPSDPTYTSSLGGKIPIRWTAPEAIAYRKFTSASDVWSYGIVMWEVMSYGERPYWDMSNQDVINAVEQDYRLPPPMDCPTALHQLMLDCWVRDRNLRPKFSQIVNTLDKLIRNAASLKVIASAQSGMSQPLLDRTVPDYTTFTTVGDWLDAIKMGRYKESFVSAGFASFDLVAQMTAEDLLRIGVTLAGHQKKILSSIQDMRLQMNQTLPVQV

[13] = target: T3, Ephrin type-B receptor 3 (Homo sapiens); conditions: at 1 µM
[14] = target: T4, Ephrin type-B receptor 4 (Homo sapiens) (UniProt P54760); conditions: at 0.1 µM
T4 sequence (whole entry): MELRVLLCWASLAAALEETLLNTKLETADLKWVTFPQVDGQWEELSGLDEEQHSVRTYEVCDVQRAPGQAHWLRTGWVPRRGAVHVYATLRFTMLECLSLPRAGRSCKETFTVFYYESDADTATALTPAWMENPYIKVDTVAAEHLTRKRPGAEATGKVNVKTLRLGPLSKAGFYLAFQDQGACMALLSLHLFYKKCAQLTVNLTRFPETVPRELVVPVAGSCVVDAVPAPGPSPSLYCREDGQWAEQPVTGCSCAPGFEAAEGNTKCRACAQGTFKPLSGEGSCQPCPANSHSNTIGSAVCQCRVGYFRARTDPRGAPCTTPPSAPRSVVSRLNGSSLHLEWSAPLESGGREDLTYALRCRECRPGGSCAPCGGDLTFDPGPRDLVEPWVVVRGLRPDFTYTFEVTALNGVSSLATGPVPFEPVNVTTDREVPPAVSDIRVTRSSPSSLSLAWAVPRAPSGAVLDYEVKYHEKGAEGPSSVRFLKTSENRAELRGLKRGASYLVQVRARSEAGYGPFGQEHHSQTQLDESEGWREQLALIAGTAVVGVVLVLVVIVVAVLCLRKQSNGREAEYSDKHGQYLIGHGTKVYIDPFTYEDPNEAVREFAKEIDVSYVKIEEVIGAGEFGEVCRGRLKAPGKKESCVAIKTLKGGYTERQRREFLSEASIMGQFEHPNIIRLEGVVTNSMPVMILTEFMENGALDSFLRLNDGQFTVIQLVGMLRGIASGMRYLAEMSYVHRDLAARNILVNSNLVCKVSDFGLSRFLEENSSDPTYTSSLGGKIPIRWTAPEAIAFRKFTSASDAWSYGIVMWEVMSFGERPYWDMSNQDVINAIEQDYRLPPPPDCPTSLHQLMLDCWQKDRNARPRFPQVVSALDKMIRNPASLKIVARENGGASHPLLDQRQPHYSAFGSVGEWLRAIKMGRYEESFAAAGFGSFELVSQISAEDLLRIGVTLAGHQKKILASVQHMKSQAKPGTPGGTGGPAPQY

[15] = target: T4, Ephrin type-B receptor 4 (Homo sapiens); conditions: at 1 µM
[16] = target: Receptor tyrosine-protein kinase erbB-2 (Homo sapiens) (UniProt P04626); conditions: at 0.1 µM
Receptor tyrosine-protein kinase erbB-2 (Homo sapiens), sequence (P04626 whole entry): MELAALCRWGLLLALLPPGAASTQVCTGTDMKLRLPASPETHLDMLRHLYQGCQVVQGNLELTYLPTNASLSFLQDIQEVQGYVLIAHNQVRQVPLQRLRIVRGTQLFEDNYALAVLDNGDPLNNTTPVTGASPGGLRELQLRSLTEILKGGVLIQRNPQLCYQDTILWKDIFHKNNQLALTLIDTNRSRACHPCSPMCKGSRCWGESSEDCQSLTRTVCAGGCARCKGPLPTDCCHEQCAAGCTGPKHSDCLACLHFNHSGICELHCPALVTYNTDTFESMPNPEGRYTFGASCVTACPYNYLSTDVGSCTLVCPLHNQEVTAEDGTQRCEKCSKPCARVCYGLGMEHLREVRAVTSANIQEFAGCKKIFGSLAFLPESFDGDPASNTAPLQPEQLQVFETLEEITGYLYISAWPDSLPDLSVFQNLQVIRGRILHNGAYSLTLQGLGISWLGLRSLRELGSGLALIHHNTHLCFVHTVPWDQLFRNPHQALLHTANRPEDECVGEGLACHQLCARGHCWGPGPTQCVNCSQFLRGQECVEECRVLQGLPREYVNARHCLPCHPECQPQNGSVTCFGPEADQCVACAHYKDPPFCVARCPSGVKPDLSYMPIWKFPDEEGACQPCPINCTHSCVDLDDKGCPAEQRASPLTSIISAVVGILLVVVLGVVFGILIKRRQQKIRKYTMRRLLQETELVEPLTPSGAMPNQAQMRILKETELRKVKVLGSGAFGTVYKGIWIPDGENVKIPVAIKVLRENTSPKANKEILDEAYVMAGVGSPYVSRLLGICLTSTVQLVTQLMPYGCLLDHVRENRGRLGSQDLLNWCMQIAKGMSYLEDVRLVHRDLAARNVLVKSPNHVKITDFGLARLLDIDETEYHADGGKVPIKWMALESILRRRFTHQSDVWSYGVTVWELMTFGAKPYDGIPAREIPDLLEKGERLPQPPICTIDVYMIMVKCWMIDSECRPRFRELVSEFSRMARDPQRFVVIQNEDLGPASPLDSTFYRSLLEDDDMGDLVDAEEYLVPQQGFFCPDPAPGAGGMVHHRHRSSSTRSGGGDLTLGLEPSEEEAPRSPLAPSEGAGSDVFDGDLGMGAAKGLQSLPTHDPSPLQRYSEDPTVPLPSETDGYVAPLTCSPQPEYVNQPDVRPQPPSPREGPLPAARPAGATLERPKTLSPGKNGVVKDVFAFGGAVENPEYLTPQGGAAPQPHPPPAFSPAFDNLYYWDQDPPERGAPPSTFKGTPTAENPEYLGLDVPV

[17] = target: Receptor tyrosine-protein kinase erbB-2 (Homo sapiens) (UniProt P04626); conditions: at 1 µM
[18] = target: Receptor tyrosine-protein kinase erbB-4 (Homo sapiens) (UniProt Q15303); conditions: at 0.1 µM
Receptor tyrosine-protein kinase erbB-4 (Homo sapiens), sequence (Q15303 whole entry): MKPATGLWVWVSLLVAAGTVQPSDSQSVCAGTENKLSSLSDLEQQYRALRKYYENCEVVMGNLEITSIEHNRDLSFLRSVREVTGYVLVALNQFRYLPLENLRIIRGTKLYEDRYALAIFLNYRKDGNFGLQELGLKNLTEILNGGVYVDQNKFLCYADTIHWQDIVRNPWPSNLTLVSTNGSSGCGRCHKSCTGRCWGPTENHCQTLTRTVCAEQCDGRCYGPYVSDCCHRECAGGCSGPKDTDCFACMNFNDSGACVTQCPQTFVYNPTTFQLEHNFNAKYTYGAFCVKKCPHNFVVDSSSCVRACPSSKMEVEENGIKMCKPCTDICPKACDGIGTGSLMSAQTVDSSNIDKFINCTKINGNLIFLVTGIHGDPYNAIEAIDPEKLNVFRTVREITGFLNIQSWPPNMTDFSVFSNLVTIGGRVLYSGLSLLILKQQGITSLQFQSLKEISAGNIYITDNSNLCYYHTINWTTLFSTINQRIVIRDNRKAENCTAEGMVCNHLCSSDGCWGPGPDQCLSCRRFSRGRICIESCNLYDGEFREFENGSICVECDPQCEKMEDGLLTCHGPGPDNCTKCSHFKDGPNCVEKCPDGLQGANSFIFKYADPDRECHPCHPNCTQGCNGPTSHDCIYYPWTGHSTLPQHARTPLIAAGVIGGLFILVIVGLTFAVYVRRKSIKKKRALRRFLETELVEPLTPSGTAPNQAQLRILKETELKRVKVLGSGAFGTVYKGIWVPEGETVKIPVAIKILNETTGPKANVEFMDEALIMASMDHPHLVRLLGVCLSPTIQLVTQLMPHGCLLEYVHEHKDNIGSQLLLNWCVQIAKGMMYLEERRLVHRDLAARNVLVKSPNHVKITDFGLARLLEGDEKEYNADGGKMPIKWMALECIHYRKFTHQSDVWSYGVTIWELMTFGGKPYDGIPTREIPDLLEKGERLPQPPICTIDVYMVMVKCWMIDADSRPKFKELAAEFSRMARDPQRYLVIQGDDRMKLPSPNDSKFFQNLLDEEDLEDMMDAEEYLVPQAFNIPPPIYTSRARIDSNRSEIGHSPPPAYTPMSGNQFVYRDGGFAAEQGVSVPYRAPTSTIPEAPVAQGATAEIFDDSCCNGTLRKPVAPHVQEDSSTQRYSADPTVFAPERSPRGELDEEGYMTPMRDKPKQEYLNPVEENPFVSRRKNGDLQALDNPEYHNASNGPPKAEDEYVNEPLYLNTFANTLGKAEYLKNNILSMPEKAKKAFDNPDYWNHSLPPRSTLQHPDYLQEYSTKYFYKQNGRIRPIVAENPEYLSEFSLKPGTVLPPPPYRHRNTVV

[19] = target: Receptor tyrosine-protein kinase erbB-4 (Homo sapiens) (UniProt Q15303); conditions: at 1 µM
[20] = target: Tyrosine-protein kinase Fer (Homo sapiens) (UniProt P16591); conditions: at 0.1 µM;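 note: reported figures are averaged percent inhibition of FER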
Tyrosine-protein kinase Fer (Homo sapiens), sequence (P16591 whole entry, looked up): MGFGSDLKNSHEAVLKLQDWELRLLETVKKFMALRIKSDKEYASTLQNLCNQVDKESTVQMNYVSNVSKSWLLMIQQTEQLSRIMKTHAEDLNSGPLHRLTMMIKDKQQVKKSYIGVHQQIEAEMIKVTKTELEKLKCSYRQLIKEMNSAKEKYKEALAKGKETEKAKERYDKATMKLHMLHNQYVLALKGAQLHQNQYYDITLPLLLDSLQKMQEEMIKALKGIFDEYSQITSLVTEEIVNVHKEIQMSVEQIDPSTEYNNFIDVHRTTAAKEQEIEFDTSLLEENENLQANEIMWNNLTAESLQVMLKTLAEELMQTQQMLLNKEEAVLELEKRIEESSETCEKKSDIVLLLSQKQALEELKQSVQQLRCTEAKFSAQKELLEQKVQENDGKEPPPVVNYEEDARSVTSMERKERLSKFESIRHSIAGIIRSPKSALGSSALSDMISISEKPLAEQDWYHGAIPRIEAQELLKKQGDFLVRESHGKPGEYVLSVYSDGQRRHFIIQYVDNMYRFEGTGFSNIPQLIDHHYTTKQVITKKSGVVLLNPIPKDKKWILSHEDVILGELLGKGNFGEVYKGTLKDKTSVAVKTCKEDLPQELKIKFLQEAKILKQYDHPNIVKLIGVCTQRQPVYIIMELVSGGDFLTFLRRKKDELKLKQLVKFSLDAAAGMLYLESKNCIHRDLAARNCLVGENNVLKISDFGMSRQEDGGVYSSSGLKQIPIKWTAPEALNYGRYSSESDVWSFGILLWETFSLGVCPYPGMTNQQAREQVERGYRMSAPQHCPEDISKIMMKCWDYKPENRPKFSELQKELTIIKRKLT

Epidermal growth factor receptor (Homo sapiens), P00533 [T790M], sequence (P00533 whole entry T790M): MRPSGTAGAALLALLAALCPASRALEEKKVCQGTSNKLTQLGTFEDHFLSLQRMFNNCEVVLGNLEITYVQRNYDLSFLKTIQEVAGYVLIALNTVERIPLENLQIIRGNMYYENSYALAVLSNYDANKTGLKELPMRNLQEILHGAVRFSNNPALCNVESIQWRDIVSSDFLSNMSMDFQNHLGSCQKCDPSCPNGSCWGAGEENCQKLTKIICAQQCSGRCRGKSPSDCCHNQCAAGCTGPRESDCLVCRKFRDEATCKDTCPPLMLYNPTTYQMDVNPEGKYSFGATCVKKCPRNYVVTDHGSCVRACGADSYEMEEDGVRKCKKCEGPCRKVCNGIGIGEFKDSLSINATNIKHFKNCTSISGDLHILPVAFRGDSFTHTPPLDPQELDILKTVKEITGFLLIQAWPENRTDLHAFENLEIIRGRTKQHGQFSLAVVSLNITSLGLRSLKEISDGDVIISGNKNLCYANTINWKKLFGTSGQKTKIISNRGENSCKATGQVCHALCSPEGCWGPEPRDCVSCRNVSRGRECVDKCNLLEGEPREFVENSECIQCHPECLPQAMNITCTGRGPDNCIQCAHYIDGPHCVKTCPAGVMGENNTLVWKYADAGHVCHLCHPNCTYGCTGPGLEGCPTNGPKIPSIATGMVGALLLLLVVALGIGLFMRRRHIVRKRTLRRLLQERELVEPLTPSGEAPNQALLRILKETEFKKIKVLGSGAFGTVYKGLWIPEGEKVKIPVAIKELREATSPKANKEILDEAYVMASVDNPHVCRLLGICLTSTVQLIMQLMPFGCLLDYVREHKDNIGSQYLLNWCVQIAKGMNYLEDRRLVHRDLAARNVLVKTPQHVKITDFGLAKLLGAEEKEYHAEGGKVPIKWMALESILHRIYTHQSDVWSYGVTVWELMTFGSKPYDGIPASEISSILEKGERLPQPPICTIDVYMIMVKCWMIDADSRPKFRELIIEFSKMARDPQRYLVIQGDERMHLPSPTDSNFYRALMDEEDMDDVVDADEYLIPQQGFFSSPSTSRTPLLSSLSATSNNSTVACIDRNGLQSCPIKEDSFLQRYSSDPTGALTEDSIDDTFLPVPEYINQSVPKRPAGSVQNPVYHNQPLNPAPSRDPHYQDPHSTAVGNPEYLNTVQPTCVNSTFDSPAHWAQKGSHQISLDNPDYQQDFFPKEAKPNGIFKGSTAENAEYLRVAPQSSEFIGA

SMILES	inhibition [1] [%]	inhibition [2] [%]	inhibition [3] [%]	inhibition [4] [%]	inhibition [5] [%]	inhibition [6] [%]	inhibition [7] [%]	inhibition [8] [%]	inhibition [9] [%]	inhibition [10] [%]	inhibition [11] [%]	inhibition [12] [%]	inhibition [13] [%]	inhibition [14] [%]	inhibition [15] [%]	inhibition [16] [%]	inhibition [17] [%]	inhibition [18] [%]	inhibition [19] [%]	inhibition [20] [%]
CCS(=O)(=O)c1ccc(OC)c(Nc2ncc(-c3ccccc3Cl)o2)c1	3.29	-1.69	-0.03	1.32	1.73	5.46	4.36	5.58	9.33	4.99	8.86	4.07	3.23	1.77	1.22	-1.67	1.42	4.14	4.95	-0.76
CCC(=O)Nc1ccc(C)c(-c2ccc(C(=O)NCC3CC3)cc2)c1	2.33	-0.94	3.59	-1.79	-2.2	1.95	4.02	6.75	8.5	6.82	7.83	2.63	4.65	0.55	1.51	2.99	3.96	9.79	13.9	-0.76
FC(F)(F)c1cccc(Nc2nccc(-c3cnn4nc(-c5ccccc5)ccc34)n2)c1	-0.22	0.52	-0.49	2	0.59	2.67	3.91	5.08	-4.97	4.58	6.85	5.37	2.32	-0.91	0.74	2.98	2.21	7	8.48	-2.66
c1ccc(-c2n[nH]cc2-c2ccnc(-c3ccc(OCCN4CCOCC4)cc3)c2)nc1	-0.63	1.82	-2.02	4.75	2.42	-1.39	-0.22	-5.11	-9.05	0.38	5.59	-5.09	-7.2	-1.67	0.63	-3.69	-4.37	3.65	2.65	7.06
Cc1nnc(-c2ccc(C)c(-c3ccc(C(=O)NCc4ccc(Cl)cc4)cc3)c2)o1	3.59	1.86	2.04	-3.78	-3.32	-0.26	-1.93	6.29	5.1	2.73	2.23	1.15	-1.34	-0.5	-2.62	5.39	4.99	3.42	7.48	3.34
O=C1Nc2ccccc2/C1=C/Nc1ccc(-n2cncn2)cc1	4.3	2.89	1.3	1.55	1.91	2.74	4.04	4.98	12.3	3.5	8.52	4.57	2.77	2.19	2.59	3.17	9.83	9.69	12.5	3.94

— ChEMBL document CHEMBL1961873, “Compounds: GSK PKIS; Assays: Nanosyn kinase panel” (2012)
